AHR activator: activates the human aryl hydrocarbon receptor; P35869; AHR-responsive luciferase reporter cells, luminescence; activation, % at 5 µM; 320,000 tested, 2.5% active; in the data active = activation above about 47%;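 also: 0% = vehicle wells and 100% = reference agonist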
DAX1 inh-1: blocks DAX1 repression of SF-1 activated StAR promoter | HEK293T StAR-luciferase reporter, SF-1/DAX-1 repression relief | inhibition, % at 6.8 µM | AID 652010 | 370,000 tested, 1.1% active;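 active = inhibition above the mean over all tested compounds plus 3 SD, cut at about 3.6% in these data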;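 also: 0% = DAX-1 cells with DMSO and 100% = cells lacking DAX-1 with DMSO; higher inhibition means more luminescence from relief of DAX-1 repression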
ssDAF-12 act: activators of S. stercoralis DAF-12 nuclear receptor | 370,000 tested, 1% active | activation, % at 6.8 µM | AID 652126 | HEK293 ssDAF-12/GRIP1 lit1-tk-luc reporter, luminescence; % of 3 µM dafachronic acid response;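 active = activation above the mean over all tested compounds plus 3 SD, cut at about 0.9% in these data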;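 also: 0% = DMSO-only wells and 100% = 3 µM delta7-dafachronic acid wells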
DAX1 inh-2: inhibits human nuclear receptor DAX1; P51843; HEK293 Gal4-DAX1 luciferase reporter, luminescence; inhibition, % at 6.75 µM; 340,000 tested, 0.99% active;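 active = inhibition above the mean over all tested compounds plus 3 SD, cut at about 4.2% in these data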;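 also: 0% = DAX1-transfected cells with DMSO and 100% = empty-vector control cells with DMSO; inhibition shows as a rise in luminescence from relieved DAX1 repression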
Target sequence (P51843 207-470 limits assumed): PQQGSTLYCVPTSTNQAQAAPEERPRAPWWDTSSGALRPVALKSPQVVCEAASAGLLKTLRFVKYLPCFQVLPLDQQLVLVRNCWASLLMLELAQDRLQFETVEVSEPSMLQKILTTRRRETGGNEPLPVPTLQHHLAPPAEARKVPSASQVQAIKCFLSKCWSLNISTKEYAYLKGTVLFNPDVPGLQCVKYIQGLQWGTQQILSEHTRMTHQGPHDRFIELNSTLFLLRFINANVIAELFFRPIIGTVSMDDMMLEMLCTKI
hgDAF12 agonist: hgDAF-12 agonism, primary luciferase screen; HEK293 GAL4-hgDAF12 UAS-luciferase reporter, agonist luminescence; normalized to butyrate control; activation, % at 6.8 µM; 370,000 tested, 1.8% active;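 active = activation above a cutoff set at the mean of all screened compounds plus 3 SD, cut at about 10% in these data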;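 also: 0% = DMSO wells and 100% = sodium butyrate wells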
hcDAF-12 act: activates DAF-12 receptor from parasite H. contortus; HEK293 hcDAF-12 lit1-tk-luc reporter, luminescence; 0% DMSO, 100% Δ7-dafachronic acid; activation, % at 6.8 µM; 370,000 tested, 1.4% active; AID 652067;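 active = activation above the mean of all tested compounds plus 3 SD, cut at about 5.5% in these data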;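 also: 100% = response to 3 µM Δ7-dafachronic acid high control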
hgDAF12 conf: confirmation of H. glycines DAF-12 agonists | shares compounds with hgDAF12 agonist | activation, % at 6.8 µM | HEK293 GAL4-hgDAF12 luciferase reporter, agonist mode; percent of butyrate response | 3,300 tested, 80% active | AID 743050;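 active = mean activation over triplicate wells above the hit cutoff derived from the earlier primary screen, cut at about 11% in these data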;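 also: 0% = DMSO low control and 100% = 2 mM sodium butyrate high control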
LXR ag 2: LXR-beta agonism as DAF-12 counter-screen. shares compounds with hgDAF12 agonist. HEK293 Gal4-LXR luciferase reporter, 24 h. activation, % at 6.8 µM. 3,300 tested, under 10 active;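 active = mean activation of the triplicate above a set limit carried over from the primary screen, none filed active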
The depositor's hits bear a star; nt = no result shown. Compounds with a hit are over-represented: about 5.7% of the library has one in this group of screens.

SMILES | AHR activator | DAX1 inh-1 | ssDAF-12 act | DAX1 inh-2 | hgDAF12 agonist | hcDAF-12 act | hgDAF12 conf | LXR ag 2
CC(=O)Nc1ccc(S(=O)(=O)NCC(=O)OCC(=O)NC(=O)C2CCCCC2)cc1 | 4.3 | 0.1 | -0.4 | -1.1 | -1.0 | -1.7 | nt | nt
O=CN1CCN(C(=O)c2ccccc2F)CC1 | -3.2 | 0.5 | -1.1 | -0.1 | 1.3 | -1.1 | nt | nt
COc1cc(NC(=S)Nc2cccc(Cl)c2Cl)c(OC)cc1Cl | 25.6 | 1.1 | -0.6 | -0.6 | -0.5 | 1.4 | nt | nt
CCOc1cc(C2Nc3ccccc3C(=O)N2c2ccccc2)ccc1O (configuration not stated) | 0.5 | -0.5 | -1.2 | 1.5 | 4.5 | -0.5 | nt | nt
C/C(=N\NC(=O)c1ccc(C)cc1C)c1ccc(-n2ccnc2)cc1 | 21.8 | 0.8 | -1.1 | 0.1 | 13.6* | 3.4 | 0.2 | 0.0
CCCc1nc2c3ccccc3ccn2c1Cc1ccccc1OC | nt | -0.4 | 0.3 | nt | 5.7 | 3.2 | nt | nt
Cc1cc(OCc2cc(C(=O)NC(C)c3cnn(C)c3)no2)cc(C)c1Cl (configuration not stated) | nt | 2.5 | 0.0 | 1.8 | 16.0* | 4.0 | 13.2* | 0.6
O=c1[nH]c(CSc2ccccn2)nc2ccccc12 | 17.7 | 3.6* | -0.4 | 1.2 | 17.6* | 2.2 | 13.9* | 0.6
CC(=O)c1ccc(OC(=O)C2c3ccccc3Oc3ccccc32)cc1 | 0.8 | 0.2 | -0.3 | -0.1 | 1.5 | 1.8 | nt | nt
CCOC(=O)c1nnn(-c2nonc2NC(C)=O)c1C | 8.7 | -0.6 | -1.4 | 0.8 | -1.4 | -1.1 | nt | nt
Cc1cccc(CCNC(=O)c2cc3ccccn3n2)c1 | nt | 1.4 | -0.9 | nt | 5.8 | -2.2 | nt | nt
COc1cccc2sc(N)nc12 | -0.8 | 0.9 | -1.3 | 0.4 | 0.1 | -1.3 | nt | nt
N#Cc1cncc(-c2ccc3c(c2)OCCOCCOCCOCCOCCO3)n1 | -0.2 | 0.0 | -1.4 | 2.0 | -1.9 | 0.7 | nt | nt
Cc1ccc(Nc2nc(-c3ccccc3)c(CC(=O)O)s2)cc1 | 29.5 | 1.7 | 0.0 | 0.3 | 13.9* | 2.1 | 12.9* | 0.5
Brc1c(CSc2nc3ccccc3s2)nc2ncccn12 | 9.8 | 3.1 | -0.4 | 0.6 | 16.3* | 0.5 | 11.7* | 0.6
COc1cccc(C(=O)Nc2cc3c(cc2Cl)OCCCO3)c1 | 1.0 | 3.5 | 0.1 | 2.4 | 13.9* | 1.6 | 14.2* | 0.5
Cc1cc(/C=N/NC(=O)c2ccccc2F)c(C)n1-c1ccccc1 | 12.3 | 2.7 | 0.7 | 3.0 | 13.6* | 4.4 | 17.2* | 0.8
O=C(NCCc1cccc(F)c1)c1cc2ccccn2n1 | nt | 3.1 | -0.3 | nt | 13.6* | 0.7 | 12.5* | 0.4
Cc1ccc(-c2cc(C(=O)N/N=C/c3c[nH]c4ccccc34)[nH]n2)cc1 | nt | -1.8 | -1.1 | -1.6 | 14.5* | -0.2 | 6.3 | 0.1
O=C(Nc1ccc(NC(=O)c2ccco2)nc1)c1cccc(F)c1 | -3.3 | 2.7 | 0.1 | 0.4 | 13.4* | 3.2 | 16.2* | 0.6
N#Cc1cccc(NC(=O)CNc2cccc(S(=O)(=O)N3CCCC3)c2)c1 | 5.5 | -0.1 | -1.2 | -1.2 | -2.2 | -0.8 | nt | nt
C=CCc1c(C)nc2cc(-c3ccc(C)cc3)[nH]n2c1=O | 50.3* | 1.6 | 1.0* | 3.6 | 13.8* | 6.3* | 11.3* | 0.9
O=C(NC(=S)Nc1ccc(N2CCOCC2)c(Cl)c1)c1cccs1 | 4.7 | -0.3 | -0.8 | 0.1 | 6.3 | 0.3 | nt | nt
Cc1nonc1C1CCCN1C(=O)c1cc(COc2ccc(F)cc2F)on1 (configuration not stated) | 8.3 | 3.2 | 0.0 | 1.0 | 14.6* | 2.7 | 11.5* | 0.7
CCC(C)NC(=O)c1ccc2c(Cl)c3c(nc2c1)CCC3 (configuration not stated) | 1.5 | 3.2 | -0.5 | 5.7* | 17.8* | -0.4 | 9.4 | 0.4
Cn1c(NCc2ccccc2O)nc2ccccc21 | -1.4 | 1.6 | 0.1 | 2.3 | 9.4 | 2.3 | nt | nt
Cc1nn(-c2ccccc2)c2nc(Cl)c(C(=O)O)cc12 | 0.1 | -0.3 | -1.0 | -0.8 | 0.6 | 0.3 | nt | nt
COc1ccc(C(=O)O)cc1S(=O)(=O)NCCN(C)C | -3.5 | 0.3 | -0.8 | 2.2 | 3.2 | 1.1 | nt | nt
